Bioassay records (PubChem BioAssay)
aDG glyco up = activators of alpha-DG glycosylation, primary screen, uHTS, Pro5-aDG cells, AlphaScreen; 0.22% of 360,000 active; AID 624168, 2012; activation, % at 10 µM; alpha-DG glycosylation AlphaScreen (IIH6); 0% Pro5, 100% B10-LARGE cell signal;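 active = activation of at least 8% versus controls, or a plate z-score of at least 8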;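 also: Pro5 are CHO cells carrying HIG-tagged alpha-DG that lacks glycosylation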
rCAG RNA binder = binders of r(CAG) RNA repeats, primary screen, biochemical, fluorescence | r(CAG) RNA repeat, TO-PRO-1 dye displacement fluorescence | 1.3% of 370,000 active | AID 651821, 2012 | inhibition, % at 3 µM;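 active = inhibition above the plate cutoff, the mean of all test compounds on that plate plus 3 SD, cut at about 35% in these data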;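 also: 0% = DMSO alone and 100% = 100 µM mitoxantrone as full dye displacement; higher means more dye released from RNA so lower well fluorescence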
APOBEC3A inh = APOBEC3A ssDNA deaminase inhibitors, primary screen, selectivity assay for APOBEC3G inhibitor project, biochemical, FAM/TAMRA oligo cleavage fluorescence | recombinant A3A, FAM/TAMRA ssDNA deamination fluorescence | inhibition, % at 20 µM | 0.41% of 330,000 active | AID 493011, 2011;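 active = at least 40% inhibition at 20 µM here, with at most 30% in a related deaminase screen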;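 also: plate controls were A3A with DMSO for no effect and wells lacking A3A enzyme for full effect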
A3G deaminase = APOBEC3G DNA deaminase inhibitors, primary screen, biochemical, fluorescence, single-stranded DNA substrate, uHTS; DNA dC->dU-editing enzyme APOBEC-3G (Homo sapiens), Q9HC16; recombinant A3G, ssDNA deamination FAM/TAMRA fluorescence; inhibition, % at 20 µM; 0.28% of 330,000 active; AID 493012, 2011;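 active = inhibition of at least 40% at 20 µM, with no more than 30% in the related APOBEC3A deaminase screen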;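 also: plate controls were DMSO wells with A3G for no effect and wells lacking A3G enzyme for full effect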
Target sequence (Q9HC16 whole entry, looked up): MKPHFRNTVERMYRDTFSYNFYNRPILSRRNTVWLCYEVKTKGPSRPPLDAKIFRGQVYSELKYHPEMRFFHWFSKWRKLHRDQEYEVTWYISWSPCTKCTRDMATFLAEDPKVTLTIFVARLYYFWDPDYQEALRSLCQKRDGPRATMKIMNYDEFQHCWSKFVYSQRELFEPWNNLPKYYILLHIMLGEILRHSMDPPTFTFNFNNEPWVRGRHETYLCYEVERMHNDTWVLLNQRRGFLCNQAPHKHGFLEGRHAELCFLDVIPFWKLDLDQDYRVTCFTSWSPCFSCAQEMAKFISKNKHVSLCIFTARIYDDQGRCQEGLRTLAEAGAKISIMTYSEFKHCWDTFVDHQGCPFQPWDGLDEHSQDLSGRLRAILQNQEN
ALR inh = inhibitors of human ALR sulfhydryl oxidase, primary screen, biochemical, H2O2 detection, HRP-luminol luminescence, single point; 3.8% of 290,000 active; AID 485317, 2010; FAD-linked sulfhydryl oxidase ALR (Homo sapiens), P55789; purified ALR, DTT oxidation; inhibition, % (concentration not given with the values);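 active = mean replicate inhibition above about 79%, with every replicate also reaching it, limit read from the data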
PHOSPHO1 inh = PubChem AID 1565. Phosphoethanolamine/phosphocholine phosphatase (Homo sapiens), Q8TCT1. recombinant PHOSPHO1, absorbance phosphatase assay. inhibition, % at 13.3 µM. 1.1% of 290,000 active; in the data active = inhibition above about 60%
The depositor's hits bear a star; nt = not tested or not shown. This is a sample that favours compounds with a hit; in the whole collection about 5.4% have one here.

SMILES	aDG glyco up	rCAG RNA binder	APOBEC3A inh	A3G deaminase	ALR inh	PHOSPHO1 inh
CN(C)c1ccc(CNC(=O)CN(C)S(=O)(=O)c2cccc3cccnc23)cc1	0	7	4	1	9	-4
O=C(NNc1cccc(Cl)n1)c1ccc(Cl)nc1	0	-1	-1	-2	26	-18
O=C(Nc1nnc(C2=COCCO2)o1)c1ccc(S(=O)(=O)N2CCCC2)cc1	0	10	-2	-5	2	25
CCCCc1c(O)nc(SCC(=O)N2CCOCC2)[nH]c1=O	1	1	-8	-6	98*	-3
CCOc1ccc(CNc2nc3ccccc3n2CCN2CCOCC2)cc1	0	0	-3	-7	97*	10
CC(=O)c1cccc(Oc2cc(NN3CCCCC3)c([N+](=O)[O-])cc2[N+](=O)[O-])c1	0	-1	1	4	93*	-7
CCCC1C(C(=O)OCC)=C(C)NC(C)=C1C(=O)OCC	0	-9	2	-4	99*	16
Cc1ccc(Cn2cc(CN(C(C)(C)C)S(=O)(=O)c3ccccc3Br)nn2)cc1	nt	-1	nt	nt	nt	nt
O=C(O)/C=C/c1ccc2c(-c3ccccc3)onc2c1	0	2	-3	-4	93*	-21
Cc1cccc(-c2cccc3c4c([nH]c23)[C@@H]2C[C@H](N(C)C(=O)Nc3ccccc3C)[C@H]([C@H](C)O)CN2CC4)c1	nt	9	nt	nt	nt	nt
COc1cccc(NC(=O)CC(=O)c2ccc([N+](=O)[O-])cc2)c1	0	16	5	10	-6	16
N#CCC(=O)Nc1ccc(C(=O)NCC2(N3CCOCC3)CCCCC2)cc1	0	13	-3	-2	99*	nt
O=C(CSc1ncnc2ccccc12)c1ccco1	0	nt	1	-4	99*	-90
CC(C)CN1C(=O)[C@]2(CC(=O)N(C)C2c2ccccc2)c2cc(-n3cc(CCc4ccccc4)nn3)ccc21 (some centres undefined)	nt	-1	nt	nt	nt	nt
Cc1nnc(SCC(=O)Nc2nc(-c3ccccc3)cs2)n1N	0	1	10	0	14	69*
COP(=O)(OC)C(NC(=O)OCc1ccccc1)C(C)C (centres undefined)	nt	1	nt	nt	nt	nt
O=C1C2C3C=CC(C3)C2C(=O)N1CNc1ccc(O)cc1 (centres undefined)	nt	nt	1	4	99*	17
O=C(CCn1c(=O)oc2cc(Cl)ccc21)Nc1ccc(O)cc1	0	-1	-3	-6	98*	15
O=C(NC1=C(Nc2ccc(Cl)cc2)C(=O)c2ccccc2C1=O)c1ccccc1	5	1	5	0	-46	-5
Cc1ccc(/C(C#N)=C\c2ccc(N3CCOCC3)o2)cc1	0	15	1	16	-20	62*
NS(=O)(=O)c1ccc(NNC(=O)c2ccc(Br)o2)c([N+](=O)[O-])c1	0	3	3	6	86*	nt
O=C(O)c1cc(NCc2ccccc2C(F)(F)F)ccc1N1CCOCC1	0	-1	4	2	68	-10
CSc1ccccc1NC(=O)Nc1cccc(Cl)c1	0	7	0	-6	nt	-11
CCOc1ccccc1NC(C)C(=O)NC(=O)NC1CCCCC1 (centres undefined)	0	-1	-1	-4	88*	nt
COc1ccc([N+](=O)[O-])cc1NC(=O)CSc1ccc2ccccc2c1	5	14	-4	-6	99*	-5
SMILES	aDG glyco up	rCAG RNA binder	APOBEC3A inh	A3G deaminase	ALR inh	PHOSPHO1 inh
O=S(=O)(c1ccccc1)N1CCCc2nc(-c3ccc(Br)cc3)ccc21	nt	6	nt	nt	nt	nt
COc1nc(OC)nc(N2CCC(C(=O)N(C)Cc3ccco3)CC2)n1	nt	-1	nt	nt	nt	nt
O=C(Nc1ccc(Nc2ccccc2)cc1)C(Cl)(Cl)Cl	0	4	3	-2	95*	3
O=C(CCNc1ccc(F)cc1)c1cccc([N+](=O)[O-])c1	1	0	2	-2	17	-4
O=C1COc2ccc(-c3csc(NCC4CCCO4)n3)cc2N1 (centres undefined)	0	3	-3	-4	87*	35
CN(C)CCCNc1ncnc2scc(-c3ccccc3)c12	0	-4	-4	-11	1	32
S=c1[nH]c2ccc(Cl)cc2s1	0	1	nt	nt	99*	42
Cc1ccc(-c2cnc(C(O)c3ccc(Cl)cc3C)[nH]2)cc1 (centres undefined)	0	0	nt	nt	nt	nt
